Results taken from PubChem BioAssay (NCI).
Compounds without any hit were thinned out: in the full panel of roughly 83,000, 20% have a hit.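 Single-dose data. Exposure time 48 hours. Values below 10 considered active.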 A number with no mark means an inactive call. The source made the active and inactive calls.

Assays:
Assay in all cases: NCI-60 one-dose screen, 48 h (100 = growth as untreated, 0 = no growth, -100 = all killed)
Details in all cases: 10 µM unless noted
[1] = test system: SR leukemia
[2] = test system: RPMI-8226 leukemia
[3] = test system: OVCAR-8 ovarian
[4] = test system: SK-OV-3 ovarian
[5] = test system: IGROV1 ovarian
[6] = test system: OVCAR-3 ovarian
[7] = test system: HS 578T breast
[8] = test system: NCI/ADR-RES ovarian
[9] = test system: OVCAR-5 ovarian
[10] = test system: OVCAR-4 ovarian

Q: What does the source list for NS(=O)(=O)c1ccc(CCNC(=O)/C=C/c2ccc(Cl)cc2)cc1?
A: growth [1]: 75.6%; growth [2]: 98.3%; growth [3]: 95.1%; growth [4]: 105%; growth [5]: 91.7%; growth [6]: 105%; growth [7]: 98.2%; growth [8]: 103%

Q: COc1cccc(-c2nn(-c3ccccc3)cc2-c2ccnc(NCCCNS(=O)(=O)c3ccc(Br)cc3)c2)c1 was tested. Which growth [1] did it give?
A: 13.3%

Q: What about the growth [2] of the same molecule?
A: 34.5%

Q: What about the growth [9] of the same molecule?
A: 88.2%

Q: And the growth [10]?
A: 46.5%

Q: What about the growth [4] of the same molecule?
A: 64.8%

Q: And the growth [5]?
A: 47.6%

Q: And the growth [6]?
A: 58.8%

Q: And the growth [7]?
A: 66.2%

Q: What about the growth [8] of the same molecule?
A: 42%

Q: How did the growth [1] turn out when Cc1cccc(C)c1NC(=O)CSC(=S)N1CCN(CCOCCO)CC1 was run?
A: 102%

Q: And the growth [2]?
A: 108%

Q: And the growth [3]?
A: 106%

Q: What about the growth [10] of the same molecule?
A: 102%

Q: And the growth [4]?
A: 110%

Q: And the growth [5]?
A: 96.5%

Q: And the growth [7]?
A: 104%

Q: What about the growth [8] of the same molecule?
A: 99.5%

Q: How did the growth [1] turn out when COc1ccc2c(c1)C/C(=C\c1cc(-c3cc(OC)c(OC)c(OC)c3)n[nH]1)C2=O was run?
A: 57.8%

Q: What about the growth [2] of the same molecule?
A: 52.8%

Q: What about the growth [9] of the same molecule?
A: 97.5%

Q: And the growth [10]?
A: 82.2%

Q: What about the growth [4] of the same molecule?
A: 102%

Q: What about the growth [5] of the same molecule?
A: 106%

Q: And the growth [6]?
A: 93.6%

Q: What about the growth [7] of the same molecule?
A: 91.8%

Q: What about the growth [8] of the same molecule?
A: 83.4%

Q: Which results are given for N#CC1=C(N)Oc2ccc3ccccc3c2C1c1ccccc1Cl (centres undefined)?
A: growth [1]: 26.1%; growth [2]: 32.9%; growth [9]: 77.2%; growth [10]: 78.9%; growth [4]: 55.9%; growth [5]: 34.1%; growth [6]: 31.2%; growth [7]: 40.4%; growth [8]: 9.51% (active)

Q: Which results are given for C=C(C)[C@@H]1CC[C@]2(C(=O)OC)CC[C@]3(C)[C@H](CC[C@@H]4[C@@](C)(CC/C(N)=N/O)[C@H](C(=C)C)CC[C@]43C)[C@@H]12?
A: growth [1]: 69.2%; growth [2]: 93%; growth [9]: 105%; growth [10]: 92.1%; growth [4]: 115%; growth [5]: 107%; growth [6]: 103%; growth [7]: 93.9%; growth [8]: 101%

Q: With C=C(C)[C@@H]1CC[C@]2(/C=N/Nc3ccncc3)CC[C@]3(C)[C@H](CC[C@@H]4[C@@]5(C)CCCNC(C)(C)[C@@H]5CC[C@]43C)[C@@H]12 as the molecule, how does the growth [1] read?
A: 17.9%

Q: And the growth [2]?
A: 28.7%

Q: What about the growth [9] of the same molecule?
A: 105%

Q: What about the growth [10] of the same molecule?
A: 89.9%

Q: And the growth [4]?
A: 113%

Q: What about the growth [5] of the same molecule?
A: 96.4%

Q: What about the growth [6] of the same molecule?
A: 84.5%

Q: And the growth [7]?
A: 83.2%

Q: What about the growth [8] of the same molecule?
A: 94.5%

Q: C=C(C)[C@@H]1CC[C@]2(C(=O)O)CC[C@]3(C)[C@H](CC[C@@H]4[C@@]5(C)C/C(=C/c6ccc(OC)cc6)C(=O)C(C)(C)[C@@H]5CC[C@]43C)[C@@H]12 was tested. Which growth [1] did it give?
A: 30.9%

Q: What about the growth [2] of the same molecule?
A: 15.5%

Q: And the growth [9]?
A: 49.3%

Q: What about the growth [10] of the same molecule?
A: 26.8%

Q: And the growth [4]?
A: 25%

Q: And the growth [5]?
A: 23.8%

Q: And the growth [6]?
A: 16.5%

Q: What about the growth [7] of the same molecule?
A: 49.9%

Q: What about the growth [8] of the same molecule?
A: 17.7%

Q: How did the growth [1] turn out when N#CCCCCCn1c2ccccc2c2c3[nH]c(=O)[nH]c(=O)c3c3c4ccccc4n(CCCCCC#N)c3c21 was run?
A: 20.3%

Q: What about the growth [2] of the same molecule?
A: 53.4%

Q: What about the growth [9] of the same molecule?
A: 92.4%

Q: What about the growth [10] of the same molecule?
A: 58.7%

Q: What about the growth [4] of the same molecule?
A: 72.7%

Q: And the growth [5]?
A: 22.4%

Q: And the growth [6]?
A: 49.2%

Q: What about the growth [7] of the same molecule?
A: 51.6%

Q: What about the growth [8] of the same molecule?
A: 89.4%

Q: For COc1ccc2c(c1)C/C(=C\c1cc(-c3ccc4c(c3)OCO4)n[nH]1)C2=O, which growth [1] is on record?
A: 73.7%

Q: And the growth [2]?
A: 45.8%

Q: What about the growth [9] of the same molecule?
A: 98.3%

Q: What about the growth [10] of the same molecule?
A: 90.9%

Q: What about the growth [4] of the same molecule?
A: 95.6%

Q: And the growth [5]?
A: 99.1%

Q: What about the growth [6] of the same molecule?
A: 71.3%

Q: And the growth [7]?
A: 99.4%

Q: What about the growth [8] of the same molecule?
A: 109%

Q: Which results are given for C=C(C)[C@@H]1CC[C@]2(C)[C@H](CC=C3[C@@H]4CC(C)(C)CC[C@]4(C=O)CC[C@]32C)[C@@]1(C)CCCN?
A: growth [1]: -31.5% (active); growth [2]: 14.2%; growth [9]: 91.8%; growth [10]: 85.7%; growth [4]: 94.2%; growth [5]: 88.4%; growth [6]: 80.1%; growth [7]: 96%; growth [8]: 87.2%

Q: CC(C)(C)c1cc(-n2c(-c3ccc(Cl)cc3)nc3cc(C(=O)Nc4ccc(Cl)cc4)ccc32)n[nH]1 was tested. Which growth [1] did it give?
A: 70.3%

Q: What about the growth [2] of the same molecule?
A: 51.1%

Q: And the growth [9]?
A: 93%

Q: What about the growth [10] of the same molecule?
A: 56.4%

Q: And the growth [4]?
A: 99.8%

Q: What about the growth [5] of the same molecule?
A: 40.3%

Q: And the growth [6]?
A: 45.8%

Q: What about the growth [7] of the same molecule?
A: 55.8%

Q: What about the growth [8] of the same molecule?
A: 40.4%

Q: Which growth [1] does the source give for COc1cccc(-c2nn(-c3ccccc3)cc2-c2ccnc(NCCCNS(=O)(=O)c3cccc(F)c3)c2)c1 here?
A: -7.52% (active)

Q: What about the growth [2] of the same molecule?
A: 14.3%

Q: And the growth [9]?
A: 61.3%

Q: What about the growth [10] of the same molecule?
A: 34%

Q: What about the growth [4] of the same molecule?
A: 40.9%

Q: What about the growth [5] of the same molecule?
A: 29.6%

Q: And the growth [6]?
A: 46.5%

Q: And the growth [7]?
A: 32%

Q: And the growth [8]?
A: 12.7%

Q: COc1ccc2c(c1)c(-c1nc(-c3c[nH]c4ncccc34)cs1)cn2CCN was tested. Which growth [1] did it give?
A: 0.217% (active)

Q: What about the growth [2] of the same molecule?
A: 52.7%

Q: And the growth [9]?
A: 88.6%

Q: What about the growth [10] of the same molecule?
A: 57.1%

Q: What about the growth [4] of the same molecule?
A: 60.7%

Q: And the growth [5]?
A: 30.4%

Q: And the growth [6]?
A: 70.5%

Q: What about the growth [7] of the same molecule?
A: 62.3%

Q: What about the growth [8] of the same molecule?
A: 84.1%
